Experimental findings from PubChem BioAssay (NCI) are described below.

This is part of a sample that, as a whole, favours compounds with a hit. Of some 83,000 tested, about 20% had one in any assay.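 Note: values are percent growth. 100 is the growth of untreated cells, values between 100 and 0 indicate rising inhibition; between -100 and 0 indicates cell death.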 A number with no mark means an inactive call. Activity calls are given as the source filed them. The calls were made as follows: active = growth percent below 10; inactive = the rest.

Common to all, as to test: NCI-60 one-dose screen, 48 h (100 = growth as untreated, 0 = no growth, -100 = all killed)
Common to all, as to settings: 10 µM unless noted

For assay [1], the system named is NCI-H23 lung.
In assay [2] the test system is NCI-H226 lung.
Assay [3] has as its system NCI-H322M lung.
Assay [4] relates to HOP-62 NSCLC.
Assay [5] concerns NCI-H460 lung.
Assay [6] relates to HOP-92 NSCLC.
In assay [7] the test system is NCI-H522 lung.
Assay [8] relates to A549/ATCC NSCLC.
Assay [9] relates to 786-0 renal.
Assay [10] deals with COLO 205 colon.
The test system of assay [11] is DU-145 prostate.
Assay [12] deals with K-562 leukemia.
Assay [13] concerns MALME-3M melanoma.
In assay [14] the test system is MDA-MB-231 breast.
Assay [15] deals with RXF 393 renal.
For assay [16], the system named is SF-268 CNS.
Assay [17] relates to SF-295 CNS.
For assay [18], the system named is SF-539 CNS.
Assay [19] relates to UACC-257 melanoma.
Assay [20] deals with M14 melanoma.

As for `COc1cc2oc(-c3cccc(C(=O)Nc4cccc([N+](=O)[O-])c4)c3)cc(=O)c2c(OC)c1OC`, the growth in assay [1] is 41.1%; in assay [2], -18.5% (active); in assay [3], 40.2%; in assay [4] it was -13.4% (active); in [5] it was 32.3%; in assay [6] it was 6.73% (active). Moreover, the growth was -46% (active) in assay [7]; 23% in [8]; -22.9% (active) in [9]; 91% in assay [10]; 29.5% in assay [11]; 69.2% in assay [12]. Further, the growth in [13] is 11.4%; in assay [14], 11.5%; in assay [15] it was -13.4% (active); in [16], -3.57% (active); in assay [17] it was -0.211% (active); in assay [18] it was 3.56% (active). The growth was 31.7% in [19] and 58.2% in assay [20].

As to `CC1(C)CC[C@]2(C(=O)Nc3ccc(F)cc3)CC[C@]3(C)C(=CCC4[C@@]5(C)C[C@@H](O)[C@H](O)[C@@](C)(CO)C5CC[C@]43C)C2C1` (stereo not given in full), the growth in assay [1] was 49.8%; in assay [2], 25.5%; in assay [3], 72.7%; in assay [4] it was 58.6%; in assay [5] it was 30.8%; in assay [6], -1.23% (active). Moreover, the growth is 32.8% in assay [7]; 28.5% in [8]; 51.1% in [9]; 0.244% (active) in [10]; 59.7% in assay [11]; 18% in assay [12]. The growth in assay [13] is 60.7%; in assay [14], 27.8%; in [15] it was -6.8% (active); in assay [16] it was 52.6%; in [17] it was 26.1%; in assay [18], 49.7%. Moreover, the growth in assay [19] is 27.7%; in [20], 46.6%.

Regarding `CN(C)CCOc1ccc(C(=O)C2[C@H](c3ccc(Cl)cc3)[C@@H](c3ccccc3)NC23C(=O)Nc2ccc(Br)cc23)cc1` (stereo not given in full), the growth in assay [1] was -2.68% (active); in assay [2], 43.7%; in [3] it was 53.7%; in assay [4], 75.9%; in [5], -78.1% (active); in assay [6] it was 23.5%. The growth in assay [7] was -2.86% (active); in assay [8], 4.59% (active); in assay [9] it was -72.5% (active); in [10] it was -69% (active); in [11], 14.3%; in assay [12], -32.3% (active). Besides, the growth in [13] is -50.2% (active); in assay [14] it was -20.5% (active); in assay [15] it was -0.638% (active); in [16], 41.8%; in assay [17], -53.4% (active); in assay [18] it was 13%. For the same molecule, the results for the growth in assay [19] and in assay [20] were 53.8% and -71.5% (active), respectively.

With `Cc1ccccc1[C@H]1C(C(=O)c2ccc(Cl)cc2)C2(N[C@@H]1c1ccccc1)C(=O)Nc1ccccc12` (stereo not given in full), the growth in [1] is -52% (active); in [2], -55.2% (active); in assay [3], 16.6%; in assay [4], -48.2% (active); in assay [5] it was -45.5% (active); in assay [6] it was -50.4% (active). The growth in assay [7] was -48.1% (active); in assay [8] it was -21.7% (active); in assay [9] it was -41.5% (active); in assay [10] it was -74.5% (active); in assay [11], -34.4% (active); in assay [12] it was -21% (active). Further, the growth is -64.7% (active) in assay [13]; -60.4% (active) in [14]; -66% (active) in assay [15]; -12.5% (active) in assay [16]; -19% (active) in assay [17]; -69.5% (active) in assay [18]. Moreover, the growth is -16.4% (active) in assay [19] and -77.9% (active) in assay [20].

`COc1ccc(C(=O)/C=C/c2ccc(OCc3ccc(F)cc3)c(OC)c2)cc1OC`: the growth in assay [1] is 26.5%; in [2], 46.3%; in assay [3], 7.43% (active); in assay [4], 26.6%; in assay [5], 14.8%; in assay [6], -14.8% (active). In addition, the growth in assay [7] is 2.98% (active); in assay [8], 11.9%; in [9] it was 37.4%; in assay [10], 29.9%; in assay [11], 1.63% (active); in assay [12], 7.71% (active). Also, the growth was 61.4% in [13]; 11.1% in [14]; 18.7% in [15]; 24.3% in [16]; 15.6% in [17]; -38.6% (active) in assay [18]. For the same molecule, the growth in [19] was 33.6%; in assay [20] it was 38.1%.

In the case of `O=C(COc1ccc(NC(=O)Nc2ccc(Cl)c(Cl)c2)cc1)N=Nc1c(O)[nH]c2ccc([N+](=O)[O-])cc12`, the growth in [1] was 62.1%; in assay [2] it was 90.1%; in assay [3] it was 85.3%; in assay [4] it was 76.4%; in [5], 3.51% (active); in assay [6], 94%. In addition, the growth in assay [7] is 61.1%; in assay [8], 62.4%; in assay [9] it was 53.7%; in assay [10], 14.3%; in [11], 64.8%; in assay [12] it was 25.1%. Also, the growth in [13] was 77.9%; in assay [14], 37%; in assay [15], 75.4%; in assay [16], 84.3%; in [17], 53.1%; in assay [18], 1.4% (active). Besides, the figures for the growth in assay [19] and in [20] were 67.6% and 34.4%, respectively.

With `CC(=O)Oc1ccc(/C=C/C(=O)N[C@@H](Cc2ccccc2)C(O)C(=O)NCc2ccccc2)cc1OC(C)=O` (stereo not given in full), the growth was 93.3% in assay [1]; 102% in [2]; 83.4% in assay [3]; 95.2% in assay [4]; 56% in assay [5]; 90% in assay [6]. Further, the growth was 17.2% in [7]; 87.7% in assay [8]; 81.6% in [9]; 91.1% in assay [10]; 90.5% in assay [11]; 77.1% in assay [12]. Also, the growth in assay [13] was 87.4%; in assay [14], 72.7%; in assay [15], 104%; in [16], 68%; in [17], 100%; in assay [18], 71.2%. Also, the growth in assay [19] is 90.8%; in assay [20], 85.3%.

Take `CN(C)CCn1c2ccccc2c2nc3cc4ccccc4cc3nc21`: the growth was 16.6% in [1]; 26.8% in [2]; 29.6% in assay [3]; 38.3% in [4]; -52.1% (active) in assay [5]; 43.4% in [6]. The growth is 27.5% in assay [7]; -68% (active) in [8]; -44.3% (active) in assay [9]; 17.1% in assay [10]; -30% (active) in assay [11]; 2.68% (active) in [12]. Also, the growth in [13] was -87.3% (active); in [14], 9% (active); in assay [15], -42.9% (active); in [16], 46.2%; in [17], -67.6% (active); in [18], -72.2% (active). Also, the growth in [19] is 18.1%; in assay [20], -63.3% (active).
